Values without a mark were called inactive. Active and inactive are the calls of the source.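 How the source made its calls: active means inhibition reaching about 16% in any single replicate (limit read from the data); inactive means the rest.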

Data on 37 compounds can be found in PubChem BioAssay AID504710 (Sanford-Burnham Center for Chemical Genomics, 2011).

Chain of Hexokinase HKDC1 (Homo sapiens) (Q2TB90 whole entry, looked up): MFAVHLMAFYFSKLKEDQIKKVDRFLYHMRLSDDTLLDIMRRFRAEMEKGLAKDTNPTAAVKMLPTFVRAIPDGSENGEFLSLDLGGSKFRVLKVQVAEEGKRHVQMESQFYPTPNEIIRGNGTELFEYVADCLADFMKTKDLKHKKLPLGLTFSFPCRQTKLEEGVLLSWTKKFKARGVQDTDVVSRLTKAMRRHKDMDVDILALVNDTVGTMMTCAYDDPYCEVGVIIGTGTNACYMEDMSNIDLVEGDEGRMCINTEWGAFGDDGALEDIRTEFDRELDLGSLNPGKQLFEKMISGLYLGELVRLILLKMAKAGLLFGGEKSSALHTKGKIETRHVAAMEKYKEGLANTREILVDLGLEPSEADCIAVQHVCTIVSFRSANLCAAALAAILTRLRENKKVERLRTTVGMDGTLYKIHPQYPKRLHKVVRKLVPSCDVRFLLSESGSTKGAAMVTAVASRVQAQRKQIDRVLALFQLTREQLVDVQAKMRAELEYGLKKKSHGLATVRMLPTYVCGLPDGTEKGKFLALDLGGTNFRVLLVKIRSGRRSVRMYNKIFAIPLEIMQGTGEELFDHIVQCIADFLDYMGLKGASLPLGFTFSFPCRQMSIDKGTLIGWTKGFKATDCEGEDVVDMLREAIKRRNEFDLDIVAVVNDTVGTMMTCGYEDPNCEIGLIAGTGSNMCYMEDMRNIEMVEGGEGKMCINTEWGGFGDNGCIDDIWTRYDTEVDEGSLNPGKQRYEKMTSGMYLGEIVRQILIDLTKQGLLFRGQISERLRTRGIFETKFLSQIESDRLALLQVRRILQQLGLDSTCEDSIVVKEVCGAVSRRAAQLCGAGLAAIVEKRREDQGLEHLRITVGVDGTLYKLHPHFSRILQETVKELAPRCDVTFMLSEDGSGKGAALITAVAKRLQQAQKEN

The test addresses Hexokinase HKDC1 (Homo sapiens) (UniProt Q2TB90). The test can be described thus: compounds lowering human HKDC1 activity – biochemical, single concentration, confirmation (AID 504710). Conditions: recombinant HKDC1, G6PDH/diaphorase/resazurin fluorescence; at 20 µM; stronger effect = higher value.
As to `O=C(CSc1nnc(CCCN2C(=O)c3cccc4cccc(c34)C2=O)n1-c1ccccc1)N1CCCCC1`, the inhibition is 48.3% (active).
For `S=C1Cc2ccccc2N1`, the inhibition was -192%.
Then `O=c1c2ccccc2nc2n1CCC2`, with 67.1% (active).
Then `O=C(CSc1n[nH]c(-c2cccnc2)n1)Nc1ccnc2ccccc12`, with 46% (active); and `COP(=O)(OC)c1ccc(NCc2cc(O)ccc2O)cc1`, with 53.1% (active); and `COc1ccc(-c2nc3c(c(=O)n(C)c(=O)n3C)n2CC2CC(c3ccccc3)=NO2)cc1OC` (configuration not stated), with -32.8%.
Then `N#Cc1ccc(CSc2nnc(NC(=O)c3ccc4ncsc4c3)s2)cc1`, with 40.7% (active); and `COc1ccccc1NC(=S)NN=C(C)c1ccccn1`, with -61%.
As for `O=C1C(Cl)=C(NCCc2ccccc2)C(=O)c2ccccc21`, the inhibition was 59.5% (active).
For `CC1=NOC(=O)/C1=C\c1ccc(-c2ccc(Cl)cc2Cl)o1`, the inhibition was 47.4% (active).
Then `COc1cc(OC)cc(C(=O)NC(=S)NNC(=O)c2cnccn2)c1`, with -40%; and `O=C(O)[C@@H](c1ccccc1)N1Cc2ccccc2C1=O`, with 43.8% (active); and `CC(C)c1nc2oc3c(=O)[nH]cnc3c2c2c1COC(C)(C)C2`, with 48.4% (active).
Turning to `O=C(O)c1cc(O)c2c(c1)[C@@H]([C@H]1c3cc(C(=O)O)cc(O)c3C(=O)c3c(O[C@@H]4O[C@H](CO)[C@@H](O)[C@H](O)[C@H]4O)cccc31)c1cccc(OC3O[C@H](CO)[C@@H](O)[C@H](O)[C@H]3O)c1C2=O` (some centres not stated), the inhibition is 50.9% (active).
Under `CC(=O)NC1C(=O)N(CCN2CCOCC2)c2ccc(Cl)cc21` (configuration not stated) stands 60.6% (active); under `CC(=NNC(=S)N1CC2CCC(CC2)C1)c1cccc(C)n1`, -51.9%; under `O=C(O)c1cc(N2N=C(C(F)(F)F)/C(=C/C=C/c3ccco3)C2=O)ccc1Cl`, 57.5% (active).
Under `CC(C)c1ccc(S(=O)(=O)/N=C2/C=C(Sc3ncn[nH]3)C(=O)c3ccccc32)cc1` stands 60.8% (active); under `Cc1ccc(SC2=C(Sc3ccc(C)cc3)C(=O)c3ccccc3C2=O)cc1`, 69% (active).
With `COc1ccc(/C=C/C(=O)NC(=S)NNC(=O)c2cnccn2)cc1`, the inhibition was -58.3%.
Then `COc1ccc(NC(=O)CSc2ccc(-c3ccco3)nn2)cc1OC`, with 44% (active); and `Cc1cc(C)n2nc(SCc3nnc(SCc4ccccc4Cl)s3)nc2n1`, with 43% (active); and `O=C1C(Cl)=C(N2CCCCC2)C(=O)C(Cl)=C1c1cnc(N2CCCCC2)s1`, with 49.4% (active).
Regarding `Cc1ccc(N=Cc2cc(Cc3ccccc3Cl)cc([N+](=O)[O-])c2O)c(O)c1`, the inhibition is 30.2% (active).
Consider `O=C(c1ccccc1)c1n[nH]c(-c2ccccc2)cc1=O`, for which the inhibition was 16.3% (active).
Then `O=C(NCCc1ccccc1)C(c1cccs1)N(C(=O)CCl)c1ccc(Cl)cc1` (configuration not stated), with 23% (active); and `CCCc1nc2oc3c(NCCOCCO)ncnc3c2c2c1COC(C)(C)C2`, with 41.7% (active).
On to `CC(=O)NC1C(=O)N(CCN2CCOCC2)c2ccc(C)cc21` (configuration not stated), for which the inhibition was 69.7% (active).
On to `COc1cc(C2c3c([nH]c(=O)[nH]c3=O)Nc3ccc4ccccc4c32)cc(OC)c1OC` (configuration not stated), for which the inhibition is 43.5% (active).
Under `Cc1cc(Oc2ccc(C(C)(C)C)cc2)nc(N2CCOCC2)n1` stands -37%.
Regarding `O=C(/C=C/c1cccs1)Nc1scc(-c2ccccc2)c1C(=O)O`, the inhibition is 58.2% (active).
With `C=CCn1nc([N+](=O)[O-])nc1Sc1cccc2cccnc12`, the inhibition was -52.4%.
Under `Cc1nc(COC(=O)c2cc(O)c3ccccc3c2O)cs1` stands 39.5% (active); under `Clc1ccc(N=c2ssnc2Cl)nc1`, -79.7%.
`CCc1ccc(C2=NNC(=Nc3cccc(S(=O)(=O)N(C)C)c3)SC2)cc1`: the inhibition is -141%.
As to `COc1ccc2cc(CCNC(=O)c3ccc(S(=O)(=O)N4CCCC4)cc3)c(=O)[nH]c2c1`, the inhibition is 59.8% (active).
`COc1ccc(C(=O)c2coc3c2C(=O)C(=O)c2ccccc2-3)cc1`: the inhibition is 44.8% (active).

Usually inhibition stands for the change of the read-out against control, counted positive when it falls.
